TWEAK Fn14 block – inhibitors of TWEAK-Fn14 signaling, primary screen, luciferase reporter cells, uHTS | TWEAK-stimulated Fn14 reporter cells, luciferase luminescence, 8 h | inhibition, % at 10 µM | 360,000 compounds, 2% hits | AID 1159606, 2016; in the data active means inhibition above about 50%
Shn3 3UTR inh – reduction of Shn3 3'UTR firefly luciferase signal, primary screen, Schnurri-3 inhibitor project, cell-based, Clone20 osteoblasts, set 2; Clone20 osteoblast Shn3 3'UTR firefly luciferase, 24 h; 360,000 compounds, 0.52% hits; inhibition, % at 12.5 µM;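 active means mean inhibition of at least 75% with every replicate also reaching 75%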;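 further: 0% = median of neutral control wells and 100% = pilot-screen positive control compound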
LMP1 NFkB inh – EBV LMP1-driven NF-kappaB luciferase reporter inhibitors, primary screen, cell-based, luminescence, single point; LMP1-induced NF-kappaB luciferase reporter cells; inhibition, % at 12.5 µM; 350,000 compounds, 0.69% hits; in the data active means inhibition above about 41%;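 further: 0% = neutral control wells and 100% = reference inhibitor control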
TROY NFkB inh – inhibitors of TROY-driven NF-kB signaling, primary screen, Q293 LMP1-TROYcd cells, NF-kB luciferase, uHTS; 360,000 compounds, 0.98% hits; Q293 LMP1-TROYcd NF-kB luciferase reporter, 4 h; inhibition, % at 10 µM;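 active means compounds whose plate-normalised and pattern-corrected inhibition of the luciferase reporter signal at the single screening dose is 50% or more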
Peg3 prom inh – Peg3 promoter-driven luciferase inhibitors, primary screen, cell-based, HeLa, luciferase luminescence; HeLa PEG-Prom luciferase reporter, overnight; 360,000 compounds, 1.7% hits; inhibition, % at 20 µM; AID 588405, 2011;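 active means inhibition of at least 50% at 20 µM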
TRPM1 prom inh – inhibitors of MITF-dependent TRPM1 promoter reporter, primary screen, cell-based, SK-MEL-5, single point, luciferase | SK-MEL-5 TRPM1 promoter luciferase, 24 h | inhibition, % at 12.5 µM | 330,000 compounds, 0.83% hits | AID 488899, 2010;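 active means mean inhibition across replicates of 60% or more, whatever share of single replicates reaches that level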
* = called active by the depositor; . = no result shown. Only some compounds are listed: those with a hit (about 4.1% of all), similar ones and a draw of the others.

SMILES | TWEAK Fn14 block | Shn3 3UTR inh | LMP1 NFkB inh | TROY NFkB inh | Peg3 prom inh | TRPM1 prom inh
COc1ccc(-n2c(SCC(=O)Nc3cccc(S(N)(=O)=O)c3)nc3ccccc3c2=O)cc1OC | -7 | 15 | -1 | 10 | 4 | 13
Cc1nnnn1/C(=C\c1ccccc1)C(=O)OCC(=O)NC(C)(C)C | 50* | -15 | 4 | 21 | -22 | 4
Cc1ccc(C(=O)Nc2sc(C)c(-c3ccccc3)c2C(N)=O)cc1[N+](=O)[O-] | 98* | 39 | 15 | 87* | -179 | 18
CC(=O)c1cccc(N(C(=O)CNC(=O)c2cccs2)C(C(=O)NCC2CCCO2)c2ccccc2)c1 (stereo not drawn) | 5 | 4 | 1 | -1 | 12 | -1
COc1ccccc1/C=C1\SC(=S)N(CCC(=O)NCCc2ccc(O)cc2)C1=O | -2 | 1 | 4 | 5 | 40 | -1
CN(C)CCNC(=O)/C(=C/c1ccc(-c2cccc(Cl)c2)o1)NC(=O)c1ccccc1 | -1 | -3 | 6 | 2 | 4 | 10
COc1ccc(CC(=O)N2CCc3cc(OC)c(OC)cc3C2C)c(OC)c1 (stereo not drawn) | 6 | -8 | -1 | -25 | 18 | 9
NC(=O)NN=C1CCN2CCCc3cccc1c32 | -26 | 7 | 5 | -2 | 6 | .
NC(Cc1ccc(C(F)(F)F)cc1)c1csc(Nc2ccccn2)n1 (stereo not drawn) | 2 | 13 | . | -10 | 105* | .
FC(F)(F)c1ccc(N2CCN(c3ncnc4c3nnn4Cc3ccccc3Cl)CC2)cc1 | 25 | 72 | 21 | 3 | 21 | 24
CCC(=O)NC(c1ccccc1OC)c1ccc2cccnc2c1O (stereo not drawn) | 16 | 89* | 65* | 7 | 47 | 66*
O=[N+]([O-])c1ccc(/C=N/n2c(CO)nc3ccccc32)s1 | -9 | -14 | -25 | -8 | 45 | 72*
CC(=O)c1ccc(NC(=O)Nc2ccc3c(c2)N(C)C(=O)CS3)cc1 | 72* | -15 | 3 | 32 | -14 | -16
CC(C)CCN(C(=O)Cc1ccc(Cl)c(Cl)c1)c1c(N)n(Cc2ccccc2)c(=O)[nH]c1=O | -5 | 23 | 3 | 8 | 32 | 81*
CC1(C(=O)NS(=O)(=O)c2cccc(Cl)c2)CCN1C(=O)C1(c2ccc(Cl)cc2)CC1 (stereo not drawn) | 0 | -28 | . | 18 | 1 | .
CCCCCCN(C(=O)CCl)c1ccccc1 | 32 | -8 | 7 | -5 | 27 | 34
CN(C)c1ccc(C(=O)/C=C/c2ccco2)cc1 | -9 | -131 | -28 | -42 | -246 | -44
CN(C)CCCNc1nc2sc3c(c2c(=O)n1CCc1ccccc1)CCCCC3 | -17 | 5 | -4 | -32 | 113* | 65*
COc1ccc2nc(C)cc(N/N=C/c3ccc(F)cc3)c2c1 | -347 | 54 | -7 | -70 | 103* | 86*
O=C(NC1CCCCC1)C12CC3CC(C1)CC(n1cncn1)(C3)C2 | 1 | 12 | 78* | -13 | 12 | -3
CCCC(=O)NCCCc1nc2ccccc2n1C | 1 | 14 | 92* | 3 | -2 | -6
NS(=O)(=O)c1ccc(CCNC(=O)CCCCCn2c(=S)[nH]c3ccc(Br)cc3c2=O)cc1 | 18 | -32 | 7 | -5 | 62* | 16
Cc1ccn2cc(-c3ccc(O)c(O)c3)nc2c1 | 80* | 87* | 13 | -16 | -119 | 8
Cc1cc(SCC(=O)N/N=C/c2ccccc2C(=O)O)c(C)cc1Br | 18 | -2 | -7 | 6 | 5 | -4
CCOC(=O)c1ccc(NC(=O)c2cccc(S(=O)(=O)N3c4ccccc4CC3C)c2)s1 (stereo not drawn) | 54* | 74 | -56 | 9 | 30 | 38
SMILES | TWEAK Fn14 block | Shn3 3UTR inh | LMP1 NFkB inh | TROY NFkB inh | Peg3 prom inh | TRPM1 prom inh
COc1cc(OC)cc(-c2oc(=O)c3cc(OC)c(OC)cc3c2C#CCCO)c1 | -45 | -1 | 1 | -8 | -4 | -2
COc1ccc(CN2C(=O)CSCC2=O)cc1OC | 0 | -3 | 5 | -16 | 12 | 21
COC(=O)c1c(NC(=O)COC(=O)c2ccc(Cl)cc2[N+](=O)[O-])sc2c1CCCCC2 | -24 | -4 | -2 | -3 | 71* | 0
CCN(CC)C(=O)C1=C(C)N(CCC2=CCCCC2)C(=O)C(CC(=O)NCc2cccc3ccccc23)C1 (stereo not drawn) | -4 | 23 | 3 | -9 | 1 | .
Cc1ccccc1NC(=O)NCC1CCN(c2ccc(S(=O)(=O)N3CCOCC3)cc2)CC1 | 0 | 22 | 0 | 14 | 0 | 18
CC(C1=C(CCN(C)C)Cc2ccccc21)c1ccccn1 (stereo not drawn) | -14 | -14 | -9 | -21 | -21 | -9
Cc1ccccc1CS(=O)(=O)c1nnc([C@H](Cc2ccccc2)NC(=O)OC(C)(C)C)o1 | 10 | 95* | 7 | 2 | 104* | 83*
CCN(C(=O)COc1cccc2cccnc12)C1CCS(=O)(=O)C1 (stereo not drawn) | 9 | 4 | -6 | -9 | 9 | -5
CCc1ccc(C(=O)/C=C/c2cnn(C)c2C)s1 | 60* | -87 | 1 | 67* | -161 | -36
COc1cccc(/C=C/C(=O)N2CCN(S(=O)(=O)c3ccccc3)CC2)c1OC | 73* | 5 | -8 | -18 | 7 | -4
COc1cccc(NC(=O)c2ccccc2)c1 | -21 | 2 | -6 | -58 | -276 | -99
CC(O)CNCc1ccc(-c2ccccc2)cc1 (stereo not drawn) | -19 | -4 | -8 | -12 | -11 | -12
COc1ccccc1-c1cc(C(=O)Nc2cccnc2Cl)no1 | -22 | 12 | -11 | -18 | -14 | -8
O=[N+]([O-])c1cc2no[n+]([O-])c2cc1N1CCCCC1 | 16 | -23 | -76 | -2 | 99* | 80*
CCC(C)[C@H](NS(=O)(=O)c1ccc(C)cc1)C(=O)N1CCC(C(=O)N2CCC(C(N)=O)CC2)CC1 (stereo partly drawn) | 1 | -3 | -5 | -19 | 15 | -4
COc1ccc(CCNC(=O)c2ccc(Cl)c(S(=O)(=O)N(C)c3ccccc3)c2)cc1 | 58* | 2 | -5 | 53* | 15 | 3
O=C(Nc1ccccc1)c1oc2ccccc2c1NC(=O)C1CC1 | 7 | -10 | -4 | -16 | -14 | -4
CS(=O)(=O)c1ccc(C(=O)OCC(=O)Nc2cccnc2Cl)cc1[N+](=O)[O-] | 22 | 94* | 2 | 8 | 24 | 27
CCn1c(SCC(=O)N/N=C(\C)c2ccncc2)nnc1-c1ccc(C)cc1 | -6 | 6 | . | -10 | 22 | .
